PubChem BioAssay (Tox21)
“And” between values parts separate entries of the source, which are not always exact repeats. Equal values may be shown once. A number with no mark means an inactive call. Inconclusive results are not listed. Entries that show only a call come without a potency. The source made the active and inactive calls. Unless noted, the call rests on the fitted dose curve; in most records, active means well fitted curve in the direction sought with a large enough effect in the repeat runs; inconclusive means weak or mixed curves; inactive means no such curve, though single readings can be large; an effect the other way counts as inactive or inconclusive.

Columns and labels:
[1] = qHTS assay for small molecules that induce genotoxicity in human embryonic kidney cells expressing luciferase-tagged ATAD5 (AID 651632); further: nearly all actives have a fitted effect of over 15% in size; further: potency means the concentration at half of the fitted maximal effect
Summary of the method: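 Test compounds were delivered by pin tool onto HEK293T reporter cells (2,000/well) expressing ATAD5 fused to luciferase. After 16 hr at 37C, 5% CO2, Amplite was added for 30 min at room temperature and luminescence was measured.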

[2] = qHTS assay for small molecule agonists of the p53 signaling pathway - cell viability (AID 651633; calls by dose curve; further: nearly all actives have a fitted effect of over 30% in size; further: potency means the concentration at half of the fitted maximal effect)
Summary of the method: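 Viability counter-read: CellTiter-Glo luminescence (30 min, room temperature) in the same p53RE-bla plates. These plates had been exposed to compounds for 16 h at 37 C.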

[3] = qHTS assay for small molecules that induce genotoxicity in human embryonic kidney cells expressing luciferase-tagged ATAD5 - cell viability (AID 651634; calls by dose curve; further: nearly all actives have a fitted effect of over 25% in size; further: potency means the concentration at half of the fitted maximal effect)
Summary of the method: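 Quantitative high-throughput format. HEK293T cells expressing ATAD5 fused to luciferase were plated at 2,000 cells/well and treated 15.5 hr with compound versus DMSO. Viability was determined by fluorescent live-cell protease substrate, 30 min at 37C.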

[4] = qHTS assay for small molecule disruptors of the mitochondrial membrane potential - cell viability (AID 720634; calls by dose curve; further: nearly all actives have a fitted effect of over 20% in size; further: potency means the concentration at half of the fitted maximal effect)
Summary of the method: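 Same-well counter-screen: following the MMP dye addition, CellTiter-Glo was added to 1 hr compound-treated HepG2 cells and luminescence read after 30 min at room temperature.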

[5] = qHTS assay for small molecule disruptors of the mitochondrial membrane potential (AID 720635); further: potency means the concentration at half of the fitted maximal effect
Summary of the method: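 Mitochondrial membrane potential tracked with Mito-MPS dye, red aggregates (ex 540/em 590 nm) against green monomers (ex 490/em 535 nm). Compound treatment 1 hr at 37C, dye 30 min in HepG2.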

[6] = qHTS assay to test for compound auto fluorescence at 590 nm (red) in HepG2 cells (AID 720674)
Summary of the method: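 We screened compounds on adherent HepG2 cells, incubating them for an hour at 37 C in 5% CO2 before reading emission at 590 nm under 540 nm excitation; values reflect equivalence to Rose Bengal sodium fluorescence.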

[7] = qHTS assay to test for compound auto fluorescence at 535 nm (green) in HepG2 cells (AID 720675)
[8] = qHTS assay to test for compound auto fluorescence at 460 nm (blue) in HEK293 cells (AID 720678)
Summary of the method: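 Measured: blue fluorescence (Ex 405/Em 460 nm) of compound-treated HEK293 cells, incubated overnight at 37C with 5% CO2 and scaled to triamterene equivalents.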

[9] = qHTS assay to test for compound auto fluorescence at 590 nm (red) in HEK293 cells (AID 720679)
Summary of the method: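 Using HEK293 cells at 2,000 per well, the screen added 23 nL of each compound after cell attachment and incubated overnight (37C, 5% CO2). The plate reader then captured red-label fluorescence, Ex/Em 540/590nm.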

[10] = qHTS assay for small molecule agonists of the p53 signaling pathway (AID 651631; calls by dose curve; further: potency means the concentration at half of the fitted maximal effect; nearly all actives have a fitted effect of over 15% in size)
Summary of the method: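 HCT-116 cells carrying a stable p53 response element–beta-lactamase reporter were plated, rested 5 h at 37 °C, then exposed to compound in DMSO for 16 h at 37 °C; reporter activity was read as FRET substrate fluorescence after 2 h at room temperature.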

Structure (SMILES)	Potency [1]	Potency [2]	Potency [3]	Potency [4]	Potency [5]	Potency [6]	Potency [7]	Potency [8]	Potency [9]	Potency [10]
Oc1cccc(-c2c3nc(c(-c4cccc(O)c4)c4ccc([nH]4)c(-c4cccc(O)c4)c4nc(c(-c5cccc(O)c5)c5ccc2[nH]5)CC4)C=C3)c1	inactive	9.44 µM (active)	13.3 µM (active) and 11.9 µM (active)	inactive	26.6 µM (active)	inactive	inactive	inactive	inactive	
Cn1cc(C(=O)[C@@H]2CCc3nc[nH]c3C2)c2ccccc21	inactive	inactive	inactive	inactive	inactive	inactive	inactive	inactive	inactive	
Cc1cc(O)c(C(C)(C)C)cc1C(C)(C)C	inactive	9.69 µM (active)	15.4 µM (active)	15.4 µM (active)	0.969 µM (active)	inactive	inactive	inactive	inactive	
CCCCCCCC[P+](CCCCCCCC)(CCCCCCCC)CCCCCCCC	inactive	12.1 µM (active)	13.6 µM (active)	21.6 µM (active)	0.0963 µM (active)	inactive	inactive	inactive	inactive	
O=C1C=CC(=O)N1c1ccc(Cc2ccc(N3C(=O)C=CC3=O)cc2)cc1		10.9 µM (active)	15.4 µM (active)	7.7 µM (active)	6.86 µM (active)	inactive	inactive	inactive	inactive	13.7 µM (active)
Cc1onc(-c2c(Cl)cccc2Cl)c1C(=O)N[C@@H]1C(=O)N2[C@@H]1SC(C)(C)[C@@H]2C(=O)O	inactive	inactive	inactive	inactive	inactive	inactive	inactive	inactive	inactive	
CC1=NC(C)OC1C (configuration not stated)	inactive	inactive	inactive	inactive	inactive	inactive	inactive	inactive	inactive	
COc1ccc(C(=O)/C(Br)=C\C(=O)O)cc1				inactive	inactive	inactive	inactive	inactive	inactive	10.6 µM (active) and 21.7 µM (active)
N#CSc1ccc(N)c([N+](=O)[O-])c1	inactive	inactive	61.5 µM (active)	inactive	61.5 µM (active)	inactive	inactive	inactive	inactive	
CCCCN1C(=O)[C@@H]([C@H](O)C2CCCCC2)NC(=O)C12CCN(Cc1ccc(Oc3ccc(C(=O)O)cc3)cc1)CC2	inactive			inactive		inactive	inactive	inactive	inactive	54.5 µM (active)
O=C(NO)C1(NS(=O)(=O)c2ccc(Oc3ccc(F)cc3)cc2)CCOCC1	inactive	inactive	inactive	inactive	inactive	inactive	inactive	inactive	inactive	
CN(C)[C@@H]1C(=O)C(C(N)=O)=C(O)[C@@]2(O)C(=O)C3=C(O)c4c(O)ccc(Cl)c4[C@@H](O)[C@H]3C[C@@H]12	inactive	inactive	inactive	inactive	inactive	inactive	inactive	inactive	inactive	
CCc1cc(Cc2cc(CC)cc(C(C)(C)C)c2O)c(O)c(C(C)(C)C)c1	inactive	10.9 µM (active)	61.1 µM (active)	inactive	0.864 µM (active)	inactive	inactive	inactive	inactive	
Cc1ccc(-n2nc(C(C)(C)C)cc2NC(=O)Nc2ccc(OCCN3CCOCC3)c3ccccc23)cc1	inactive	inactive	inactive	inactive	18.8 µM (active)	inactive	inactive	inactive	inactive	
CCCCCCCCOc1ccccc1C(=O)Nc1ccc(C(=O)OCC[N+](C)(CC)CC)cc1	inactive	23.7 µM (active)	inactive	inactive	31.2 µM (active)	inactive	inactive	inactive	inactive	
CCOC(=O)O[C@]1(C(=O)OCCl)CC[C@H]2[C@@H]3CCC4=CC(=O)C=C[C@]4(C)[C@H]3[C@@H](O)C[C@@]21C	inactive	inactive	inactive	inactive	inactive	inactive	inactive	inactive	inactive	
CCCCCCCCOC(=O)c1ccc(O)cc1	inactive	inactive	inactive	24.3 µM (active)	17.2 µM (active)	inactive	inactive	inactive	inactive	
CCCCCCCC[N+](CCCCCCCC)(CCCCCCCC)CCCCCCCC	inactive	13.7 µM (active)	30.6 µM (active)	27.3 µM (active)	0.0768 µM (active)	inactive	inactive	inactive	inactive	
CCC(C)Nc1ccc(NC(C)CC)cc1 (configuration not stated)	inactive	14 µM (active)	inactive	44.1 µM (active)	8.8 µM (active)	inactive	inactive	inactive	inactive	
CN(C)C(=O)C1(N2CCCCC2)CCN(CC[C@@]2(c3ccc(Cl)c(Cl)c3)CN(C(=O)c3ccccc3)CCO2)CC1	inactive	64.1 µM (active)	64.1 µM (active)			inactive	inactive	inactive	inactive	
C=CC(=O)OCCn1c(=O)n(CCOC(=O)C=C)c(=O)n(CCOC(=O)C=C)c1=O	5.45 µM (active)	27.3 µM (active)	27.3 µM (active)	inactive		inactive	inactive	inactive	inactive	
